# Only some compounds are listed: those with a hit (about 3.1% of all), similar ones and a draw of the others.
# HSP90 inh: HSP90 inhibitors, primary screen, cell lysate, luminescence | Heat shock protein HSP 90 (rabbit reticulocyte lysate; luciferase refolding) | Rabbit reticulocyte lysate, luciferase refolding luminescence, 3 h | inhibition, % at 5.6 µM | hit rate 0.91% among 290,000;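 active means inhibition above the screen-wide mean plus 3 SD, computed separately per campaign, cut at about 16% in these data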;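 further: 0% = DMSO wells and 100% = 60 µM geldanamycin wells; inhibitors lower the luminescence because luciferase stays unfolded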
# HSF1 inh: HSF1 inhibitors in luciferase reporter cells, primary screen, cell-based, NIH3T3, luminescence | hit rate 0.77% among 300,000 | activity change, negative = inhibition, % at 7.5 µM (by protocol) | AID 2098, 2009 | NIH3T3-HGL HSE-luciferase, MG132-induced, luminescence 8 h; hits give low values;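 active means more than half of replicate wells show activity change below -50%, luminescence cut by over half; inconclusive means some wells, but at most half, below -50%; inactive means no replicate well below -50%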;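 further: luciferase reports HSF-1 transcriptional activity via heat shock element; 0% = median of DMSO wells and -100% = zero luminescence signal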
# ARNT-TACC3 inh: disruptors of ARNT/TACC3 protein interaction, primary screen, biochemical, AlphaScreen, single concentration. hit rate 0.66% among 390,000. Transforming acidic coiled-coil-containing protein 3 (Homo sapiens), Q9Y6A5. AlphaScreen His-ARNT PAS-B/GST-TACC3 binding, luminescence; TACC3 fragment carries E629A point mutation. inhibition, % at 9.99 µM;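 active means mean inhibition of replicates at least 50% and at least half of replicates each reaching 50%; inconclusive means half or more replicates reach 50% but mean below 50%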;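 further: 0% = complete ARNT plus TACC3 wells and 100% = ARNT alone without TACC3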
# HSF1 activator: HSF-1 activators, primary screen, NIH3T3-HGL cells, MG132 stress, luminescence, single point | hit rate 1.7% among 300,000 | NIH3T3-HGL HSF-1 luciferase reporter, 8 h; 100% = twice DMSO control signal | activation, % at 9 µM;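 active means mean replicate activation of at least 50% with a set share of replicates each reaching 50%; inconclusive means only one of those two conditions met; inactive means mean below 50% and too few replicates reaching it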;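 further: 0% = median of the neutral control wells and 100% = twice that signal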
# HIF activator: HIF pathway transcriptional activators, primary screen, cell-based, U2OS HRE-luciferase, luminescence; U2OS HRE-luciferase reporter; normalized: DMSO 0%, desferrioxamine 100%; activation, % at 7.5 µM (by protocol); hit rate 0.32% among 300,000; AID 1910, 2009;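 active means mean activation of at least 10% of the iron chelator positive control signal, with at least half of replicates also reaching 10%; inconclusive means mean and replicate majority disagree about reaching 10%; inactive means mean and most replicates under 10%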
# HSP90 confirm: HSP90 inhibitors, confirmation, cell lysate, luminescence; shares compounds with HSP90 inh; rabbit reticulocyte lysate, luciferase refolding luminescence, 3 h; inhibition, % at 5.9 µM; hit rate 64% among 2,300; AID 1846, 2009; in the data active means inhibition above about 18%;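 further: 0% = vehicle wells and 100% = reference inhibitor wells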
# FLuc counter: firefly luciferase inhibitors, HSP90 counter-screen, confirmation, artefact control for HSP90 inhibitor project, biochemical, luminescence, triplicate. shares compounds with HSP90 inh. purified native firefly luciferase. hit rate 48% among 2,300. inhibition, % at 5.9 µM;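 active means inhibition above the mean inhibition of all tested sample wells plus 3 SD, cut at about 10% in these data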;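 further: 0% = DMSO with luciferase and 100% = wells lacking luciferase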
# Target sequence (P08659 whole entry, looked up): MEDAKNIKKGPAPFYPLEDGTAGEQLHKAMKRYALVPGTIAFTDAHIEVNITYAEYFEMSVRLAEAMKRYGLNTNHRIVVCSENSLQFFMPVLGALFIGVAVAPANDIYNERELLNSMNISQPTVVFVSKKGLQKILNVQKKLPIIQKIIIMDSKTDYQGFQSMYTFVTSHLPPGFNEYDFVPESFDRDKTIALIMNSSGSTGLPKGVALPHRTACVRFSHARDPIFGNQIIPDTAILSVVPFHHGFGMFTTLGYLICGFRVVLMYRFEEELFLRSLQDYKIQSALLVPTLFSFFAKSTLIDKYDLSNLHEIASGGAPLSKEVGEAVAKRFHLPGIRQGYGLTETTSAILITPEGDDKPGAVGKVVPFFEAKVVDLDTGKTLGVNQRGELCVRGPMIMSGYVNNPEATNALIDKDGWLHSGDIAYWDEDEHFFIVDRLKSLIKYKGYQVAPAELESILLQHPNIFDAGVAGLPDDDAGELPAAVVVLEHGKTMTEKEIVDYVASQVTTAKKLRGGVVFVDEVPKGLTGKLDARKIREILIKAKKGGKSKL
# Starred values were filed as active, the others as inactive; ? = inconclusive; . = no result shown.
SMILES,HSP90 inh,HSF1 inh,ARNT-TACC3 inh,HSF1 activator,HIF activator,HSP90 confirm,FLuc counter
CC(C)CC(=O)NC(=S)Nc1cccc(NC(=O)c2ccccc2Cl)c1,-2.4,-1.0,6.4,-15.4,-0.3,.,.
O=C1CCCC2=C1C(c1ccco1)Nc1ccc(C(=O)c3ccccc3)cc1N2 (stereo not drawn),15.7,24.9,.,25.5,1.2,.,.
Cc1ccc(-c2cc(C(=O)N/N=C/c3ccco3)[nH]n2)cc1,22.1*,2.0,1.5,-4.0,1.3,18.6*,24.5*
Cc1cc(/C(N)=N/OC(=O)c2ccccc2Cl)no1,24.8*,.,-10.7,.,.,19.2*,48.8*
O=C(Nc1ncc([N+](=O)[O-])s1)c1ccc2c(c1)OCO2,76.0*,-31.5,9.8,-25.8,-1.3,87.2*,76.1*
O=C(C[C@@H]1CC[C@@H]2[C@H](COC[C@H](O)CN2Cc2cc(F)cc(F)c2)O1)NC1CCC1,.,.,0.3,.,.,.,.
C[C@H]1CCCCO[C@@H](CN(C)C(=O)NC2CCCCC2)[C@@H](C)CN([C@@H](C)CO)C(=O)c2cc(NS(=O)(=O)c3ccc(F)cc3)ccc2O1,.,.,-2.6,.,.,.,.
O=C(CCC(=O)c1cccs1)OCC(=O)c1ccc(F)cc1,.,.,-8.2,.,.,.,.
O=C(NCC[C@@H]1CC[C@H](NS(=O)(=O)Cc2ccccc2)[C@@H](CO)O1)C1CCCC1,.,.,-4.8,.,.,.,.
Cc1ccc(S(=O)(=O)N2C[C@H](O)COC[C@@H]3O[C@@H](CC(=O)NCCN4CCCCC4)CC[C@H]32)cc1,.,.,3.8,.,.,.,.
CC1CCN(C(=O)N2c3ccccc3Sc3ccccc32)CC1,19.1*,11.8,-4.1,21.6,-0.2,8.3,2.4
C[C@@H]1CN([C@@H](C)CO)C(=O)c2cc(-c3ccccc3)cnc2O[C@@H]1CN(C)C(=O)NC1CCCC1,.,.,-10.7,.,.,.,.
CCCC(O)C#Cc1cnc2c(c1)C(=O)N([C@H](C)CO)C[C@H](C)[C@H](CN(C)Cc1ccc3c(c1)OCO3)O2 (stereo partly drawn),.,.,-15.8,.,.,.,.
Cc1cccc(NC(=O)/C(C#N)=C/c2ccccc2Cl)n1,-1.7,0.9,-5.8,-13.3,-4.8,.,.
COCC(=O)Nc1ccc2c(c1)C(=O)N(C)C[C@H](OC)[C@@H](C)CN(Cc1cc(F)ccc1F)[C@H](C)CO2,.,.,1.6,.,.,.,.
COc1ccc2c(C)cc(SCC(=O)Nc3ncc(Cl)cc3Cl)nc2c1,0.1,-11.1,-8.9,-26.8,-0.4,.,.
C[C@@H]1CN([C@H](C)CO)C(=O)c2cc(NC(=O)c3ccncc3)ccc2O[C@@H](C)CCCCO[C@H]1CN(C)C(=O)Nc1cccc2ccccc12,.,.,0.6,.,.,.,.
O=C(OCc1ccccn1)c1ccc(COc2ccc3ccccc3c2)o1,44.5*,19.6,-5.5,32.9,2.2,63.2*,-11.4
CCOc1ccc(-c2cnc3ccccc3n2)cc1,41.9*,-58.1*,-2.9,-57.9,-5.8,86.4*,79.7*
COc1ccc(C(=O)Oc2cc(/C=N/NC(N)=S)ccc2OC)cc1,2.0,0.5,3.6,3.7,-1.3,.,.
Cc1[nH]n(-c2ccccc2)c(=O)c1N=Nc1ccc(C(=O)O)cc1,36.0*,-7.0,-1.0,3.5,0.1,33.9*,-17.2
C/C(N)=C(/C#N)C(=O)CSc1nnc(NC(C)C)s1,-5.5,4.3,-8.9,2.6,0.2,.,.
CC(C)NC(=O)Nc1ccc2c(c1)CC(=O)N([C@H](C)CO)C[C@H](C)[C@H](CN(C)Cc1ccc(Oc3ccccc3)cc1)O2,.,.,2.1,.,.,.,.
O=[N+]([O-])c1ccc2nc(/C=C/c3ccc(Cl)cc3)[nH]c2c1,27.9*,-22.6,0.9,-27.4,1.4,5.7,0.6
CC1(C)CN=C(N(Cc2ccccc2)C(=O)Nc2ccccc2)S1,19.0*,-6.2,0.1,-2.1,-51.0,29.4*,18.7*
SMILES,HSP90 inh,HSF1 inh,ARNT-TACC3 inh,HSF1 activator,HIF activator,HSP90 confirm,FLuc counter
CCN(CC)c1ccc2cc(-c3nc4ccccc4n3C)c(=O)oc2c1,2.2,-15.4,28.7,-20.0,3.6,.,.
CCC(=O)NC1=C(Cl)C(=O)C(NC(=O)CC)=C(Cl)C1=O,29.9*,.,5.6,.,.,12.1,74.6*
CC(C)n1cc(CN2CCCC(C(=O)Nc3cccc(-c4cc5ccccc5[nH]4)c3)C2)cn1 (stereo not drawn),18.2*,3.7,.,-4.0,-0.6,10.8,-6.2
C[C@H]1CN([C@@H](C)CO)C(=O)Cc2cc(NC(=O)Nc3cccc4ccccc34)ccc2O[C@H]1CN(C)Cc1ccc(Oc2ccccc2)cc1,.,.,41.8,.,.,.,.
Cc1cc2ncc(-c3ncc(C(F)(F)F)cc3Cl)cn2n1,17.5*,-5.1,-5.3,12.3,-2.8,67.5*,54.6*
COc1ccccc1N1CCN(C(=S)Nc2cccc(C)c2)CC1,27.1*,?,2.6,-48.3,-0.4,29.5*,1.2
CN(C)c1ccc(C(O)Cc2nc3ccccc3n2C)cc1 (stereo not drawn),46.3*,-45.7,-4.4,-52.1,-3.3,4.5,0.8
CCc1ccc(C(=O)Nc2nc(C)cs2)s1,42.9*,-3.1,-2.0,17.4,-1.8,56.0*,51.5*
COc1ccc(C(=O)O/N=C(\N)c2ccccc2)c(OC)c1,50.8*,-40.0,-3.2,-49.0,-2.6,36.7*,26.3*
CO[C@H]1CN(C)C(=O)c2ccc(NC(=O)NC(C)C)cc2OC[C@H](C)N(C(=O)NC(C)C)C[C@H]1C,.,.,-0.2,.,.,.,.
CC(=O)c1c(C)[nH]c(C(=O)OCCOc2ccccc2)c1C,34.0*,8.4,-6.8,28.8,-5.1,54.9*,57.0*
O=C(Nc1ccccc1)c1cn2ccccc2n1,37.3*,-5.1,41.0,11.5,-1.8,59.4*,41.2*
O=C(C[C@H]1C[C@@H]2c3cc(NC(=O)Nc4ccc(C(F)(F)F)cc4)ccc3O[C@@H]2[C@@H](CO)O1)NCc1ccc2c(c1)OCO2,.,.,11.4,.,.,.,.
COc1ccccc1C(=O)Nc1nc2ccccc2s1,90.8*,-88.3*,-2.7,-89.7,-18.4,96.2*,93.1*
Cc1cc(C2=NNC(=NC3CC3)SC2)c(C)n1-c1ccccc1F,36.0*,-67.8*,3.1,-68.2,-2.2,85.2*,76.0*
Cc1ccc(C(C)C)c(OCc2ccc(C(=O)N/N=C/c3ccc(O)c(O)c3)cc2)c1,7.7,-22.3,-2.6,-28.7,-3.6,.,.
Cc1cc(C(=O)CSc2ncccn2)c(C)n1Cc1ccco1,17.4*,38.5,-5.4,45.1,0.8,46.4*,37.3*
COc1ccc(-c2cnc3c(c2)C(=O)N([C@@H](C)CO)C[C@H](C)[C@@H](CN(C)Cc2ccccc2)O3)cc1,.,.,-5.7,.,.,.,.
Cn1c(SCC(=O)OC2CCCCC2)nnc1-c1ccco1,21.8*,-15.3,-5.7,-25.1,-1.2,-10.6,-17.8
CC(C)C[C@H](NC(=O)c1nc[nH]c1C(=O)NCC(=O)OCc1ccccc1)C(=O)OC(C)(C)C,-1.0,0.5,-1.1,4.7,-0.5,.,.
